Assay results published in PubChem BioAssay AID720523 (National Center for Advancing Translational Sciences (NCATS), 2013).
In all, about 1,400 compounds went through this assay and about 25 (2%) were called active. Not shown: some 19% with an inconclusive outcome. The call rests on the fitted dose curve; in most records, active means well fitted inhibition curve with a large enough effect; inconclusive means small, poorly fitted or top-dose-only effect; inactive means flat fitted curve, though single readings scatter. Only a sample is shown.
On the % scale 0 is the no-effect control and ±100 the full control effect.

Test: Nrf2 qHTS screen for inhibitors: A549 ARE-Fluc Cytotoxicity Counterscreen for Hit Validation
Settings: A549 ARE-Fluc cells; series mostly up to 46.1 µM; activity change, negative = cytotoxicity: at the top concentration
Text: Nrf2 is a transcription factor that maintains cellular redox homoestasis and protects cells from xenobiotics. Nrf2 binds to the antioxidant response element (ARE) to induce gene expression of a broad spectrum of genes that encode for antioxidants. […] Finding a small molecule that act as an inhibitor of Nrf2 function would represent a novel therapeutic target that could lead to improvement in survival of patients undergoing chemo- and/or radio- therapy.
In collaboration with the Biswal laboratory, a cell based, luminescence assay (BugLite) was developed to detect the Nrf2 activity using the A549 ARE_Fluc cells (AID 504648). This assay was coupled with a fluorescence based (CellTiter Fluor) cytotoxicity assay to identify and exclude toxic compounds. This coupled assay was used to evaluate selected compounds for hit validation. The data herein is the result of the CellTiter Fluor assay where decrease in fluorescence signal = cytotoxicity. Inactivity is the desired outcome for this assay.
NIH Chemical Genomics Center [NCGC]
NIH Molecular Libraries Probe Centers Network [MLPCN]
Assay Submitter (PI): Shyam Biswal, Johns Hopkins University
[1] Shibata T., et al., Genetic alteration of Keap1 confers constitutive Nrf2 activation and resistance to chemotherapy in gallbladder cancer. Gastroenterology, 2008.
[2] Sjoblom T., et al., The consensus coding sequences of human breast and colorectal cancers. Science, 2006.
Five uL of cell suspension was dispensed into 1536-well white TC-treated plate using the Kalypsys dispenser to achieve a density of 5000 cells/well in all columns except column 1. The plates were incubated at 37deg C at 5% CO2 for 2 hours before 23 nL of compounds were added with the Kalypsys pin tool equipped with a 1,536-pin array. The control compounds Budesonide and Staurosporine were added at a concentration of 2mM. Budesonide was also added as a 1:10 titration, starting at 200uM, to achieve the dose-response control signal. The plates were incubated for 18-24 hour at 37deg C, 5% CO2 followed by a 5ul addition of 5% FBS OPTI-MEM growing media in column 1 as negative control. One microliter of 5x CellTiter Fluor (Promega) was added to each well and the assay plates were incubated at 37deg C, 5% CO2 for 30 minutes. The fluorescence signal was read using the PerkinElmer ViewLux plate reader (Ex = 405 nm /Em = 525 nm) for a 3 second exposure. After the signal was taken, 3 uL of 3x BugLite was dispensed into all wells. The plates were then incubated at room temperature for 15 minutes. A second ViewLux read (40 sec exposure) was performed to detect the luminescence signal. Cytotoxicity was assessed through the first fluorescent read while biochemical activity against Nrf2 was measured in the luminescent read. The data was normalized to the positive and negative controls.
In the case of CCC(C)N1C(=O)S/C(=C/c2ccc(Sc3nc4ccccc4[nH]3)o2)C1=O (stereo unspecified), the “activity change, negative = cytotoxicity” value is reported as -29.1% (inactive). In the case of CC(C)(C)c1ccc(Oc2ccc(N)cc2)cc1, the “activity change, negative = cytotoxicity” value is reported as -24% (inactive). With CCOc1ccc(S(=O)(=O)N2CCCCC2)cc1NC(=O)CN1CCCC1c1cccs1 (stereo unspecified) the “activity change, negative = cytotoxicity” value was -3.35% (inactive). For O/N=C(\C[n+]1ccccc1)c1ccc(Br)cc1, the “activity change, negative = cytotoxicity” value was -11.6% (inactive). With COc1ccc(C(=O)C[n+]2ccc(N)c(C)c2C)cc1 the “activity change, negative = cytotoxicity” value was -28.1% (inactive). With Cc1csc[n+]1CCC1CCCCC1 the “activity change, negative = cytotoxicity” value was -0.656% (inactive). With CCCCNc1nc2c(c(=O)n(C)c(=O)n2C)n1Cc1cccc(OC)c1 the “activity change, negative = cytotoxicity” value was -14.8% (inactive). With COc1cccc(-c2nc(CS(=O)(=O)CC(=O)N3CCN(c4cc(C)ccc4C)CC3)c(C)o2)c1 the “activity change, negative = cytotoxicity” value was -29.3% (inactive). With CC(C)Cn1c(N)c(C(=O)COC(=O)CN2C(=O)C3CC=CCC3C2=O)c(=O)n(C)c1=O (stereo unspecified) the “activity change, negative = cytotoxicity” value was -2.49% (inactive). For O=C1C=C(c2ccnc3cc(Cl)ccc23)C[C@@H](c2ccc3c(c2)OCO3)C1, the “activity change, negative = cytotoxicity” value was -4.05% (inactive). With CN(Cc1cccnc1)C(=O)c1cc(COc2ccc3ncccc3c2)on1 the “activity change, negative = cytotoxicity” value was -6.55% (inactive). For Cc1ccc(NS(=O)(=O)c2cccs2)cc1S(=O)(=O)N1CCCCCC1, the “activity change, negative = cytotoxicity” value was -5.52% (inactive). In the case of CC(=O)OC(C)C[N+](C)(C)C (stereo unspecified), the “activity change, negative = cytotoxicity” value is reported as -23.7% (inactive). For Cn1nccc1C(=O)NC1CCCc2c1cnn2-c1ccc(F)cc1F (stereo unspecified), the “activity change, negative = cytotoxicity” value was 0.272% (inactive). With COCCn1c(SCC(=O)Nc2ccccc2F)nc2c(c1=O)SCC2 the “activity change, negative = cytotoxicity” value was 0.723% (inactive). For CC(=O)N1c2ccc(S(=O)(=O)N3CCCC(C(=O)Nc4cccc(Cl)c4)C3)cc2CC1C (stereo unspecified), the “activity change, negative = cytotoxicity” value was -14.6% (inactive). In the case of CC1CCCN(S(=O)(=O)c2ccc(C(=O)Nc3nnc(-c4ccncc4)o3)cc2)C1 (stereo unspecified), the “activity change, negative = cytotoxicity” value is reported as -25.8% (inactive). For CC(=O)N1CCCc2cc(S(=O)(=O)N3CCCC(C(=O)N4CCN(c5cccc(Cl)c5)CC4)C3)ccc21 (stereo unspecified), the “activity change, negative = cytotoxicity” value was -11% (inactive). With O=C(CN1C(=O)c2ccccc2S1(=O)=O)N1CCc2ccccc21 the “activity change, negative = cytotoxicity” value was -2.66% (inactive). For CC1(C)O[C@@H]2CC3C4C[C@H](F)C5=CC(=O)C=CC5(C)C4C(O)CC3(C)[C@]2(C(=O)CO)O1 (stereo partly specified), the “activity change, negative = cytotoxicity” value was -14.4% (inactive). For Cc1ccc(NC(=O)C2CC(=O)N(c3ccc4c(c3)OCCO4)C2)cc1S(=O)(=O)N1CCCCCC1 (stereo unspecified), the “activity change, negative = cytotoxicity” value was -20.8% (inactive). With C=CCC1(CC=C)CCCN1C(=O)c1cc(COc2ccc(-n3cncn3)cc2)on1 the “activity change, negative = cytotoxicity” value was -4.31% (inactive). In the case of COc1ccc(CC(=O)Nc2nc(-c3ccc(F)c(F)c3)cs2)cc1OC, the “activity change, negative = cytotoxicity” value is reported as -8.52% (inactive). For CC(C)(C)n1ncc2c(=O)n(Cc3ccc(C(=O)c4ccccc4)cc3)cnc21, the “activity change, negative = cytotoxicity” value was -5.96% (inactive). In the case of Brc1c(CSc2nncc3ccccc23)nc2ccccn12, the “activity change, negative = cytotoxicity” value is reported as -11.6% (inactive). In the case of CCC(C)(C)c1ccc(Oc2ccc(NC(=O)COC(=O)C3=COCCO3)cc2)cc1, the “activity change, negative = cytotoxicity” value is reported as -17.9% (inactive). With OCCCNc1nccc(-c2cc(Nc3cccc(Cl)c3)ncn2)n1 the “activity change, negative = cytotoxicity” value was -25.5% (inactive). In the case of CC(=O)N1c2ccc(S(=O)(=O)N3CCCC(C(=O)NCc4ccc(Cl)cc4)C3)cc2CC1C (stereo unspecified), the “activity change, negative = cytotoxicity” value is reported as -5.54% (inactive). In the case of Cc1cc(C)c(-c2csc(NC(=O)CCCc3nc4ccccc4c(=O)[nH]3)n2)c(C)c1, the “activity change, negative = cytotoxicity” value is reported as -24.1% (inactive). In the case of COc1ccc(CCNC(=O)c2ccc(CS(=O)(=O)c3ccc(Br)cc3)o2)cc1OC, the “activity change, negative = cytotoxicity” value is reported as -1.61% (inactive). With Cc1cccc(N2CCN(C(=O)CCS(=O)(=O)c3ccc4c(c3)NC(=O)C(C)S4)CC2)c1C (stereo unspecified) the “activity change, negative = cytotoxicity” value was -21.8% (inactive). In the case of O=C(OCCOc1ccccc1Cl)c1cc(S(=O)(=O)N2CCCCC2)ccc1N1CCOCC1, the “activity change, negative = cytotoxicity” value is reported as -6.85% (inactive). For Cc1nc(N2CCOCC2)c2c(C)c(C(=O)Nc3ccc(C(F)(F)F)cc3)sc2n1, the “activity change, negative = cytotoxicity” value was -23.1% (inactive). With Cc1ccc(S(=O)(=O)N2C[C@@H]3CCCC[C@@H]3[C@@H](C)[C@H]2c2cn(Cc3ccccc3)c3ccc(F)cc23)cc1 the “activity change, negative = cytotoxicity” value was -6.88% (inactive). With Cc1ccc(S(=O)(=O)N2CCN(c3ncnc4ccccc34)CC2)cc1 the outcome was “inactive”. In the case of COc1ccc(OC)c(Cc2cnc3nc(N)nc(N)c3c2C)c1, the “activity change, negative = cytotoxicity” value is reported as -13.1% (inactive). For O=C(Nc1ccncc1)c1c(F)cccc1F, the “activity change, negative = cytotoxicity” value was -5.15% (inactive). With O=C(Nc1ccc(Br)cn1)C1CCN(S(=O)(=O)c2cccs2)CC1 the “activity change, negative = cytotoxicity” value was -0.549% (inactive). With O=C(CCC(=O)N1CCN(S(=O)(=O)c2ccc(Cl)cc2)CC1)NCc1cccc(C(F)(F)F)c1 the “activity change, negative = cytotoxicity” value was -20.4% (inactive). With Cc1cc(C(=O)NC2CCCc3c2cnn3-c2cccc(C)c2C)c(C)o1 (stereo unspecified) the “activity change, negative = cytotoxicity” value was -15.6% (inactive). In the case of CCOC(=O)c1cnc(-n2nc(C)cc2C)nc1NNc1cc(C)nc(-c2ccccc2)n1, the “activity change, negative = cytotoxicity” value is reported as -16.4% (inactive). In the case of COc1ccc(N2CCN(C(=O)CSCc3nc(-c4ccccc4Cl)oc3C)CC2)cc1, the “activity change, negative = cytotoxicity” value is reported as -16.2% (inactive). With CCCOc1ccc(Cc2c(Cl)nc(SC)nc2NC)cc1 the “activity change, negative = cytotoxicity” value was 7.6% (inactive). In the case of O=c1[nH]c(SCc2cccc(F)c2)nc2ccccc12, the “activity change, negative = cytotoxicity” value is reported as 7.99% (inactive). For O=C(CSc1nnc2c(n1)[nH]c1ccccc12)NC1CCCCC1, the “activity change, negative = cytotoxicity” value was -1.2% (inactive). With CCCN(c1ccc(C(C)C)cc1)S(=O)(=O)c1c(C)[nH]c(=O)[nH]c1=O the “activity change, negative = cytotoxicity” value was -10.9% (inactive). In the case of CC1CCN(S(=O)(=O)c2ccc(NC(=O)C3CC(=O)N(c4ccccc4)C3)cc2)CC1 (stereo unspecified), the “activity change, negative = cytotoxicity” value is reported as -2.32% (inactive). For CCCOc1ccc(C(=O)Nc2ccc3oc(-c4cccc(Cl)c4Cl)nc3c2)cc1, the “activity change, negative = cytotoxicity” value was 0.327% (inactive). With c1ccc(C(=NNc2nc3ccccc3s2)c2ccccn2)cc1 the “activity change, negative = cytotoxicity” value was -27.2% (inactive). In the case of CCNS(=O)(=O)c1ccc(CCC(=O)N2CCN(c3cc(Cl)ccc3C)CC2)cc1, the “activity change, negative = cytotoxicity” value is reported as -12.7% (inactive). With Cc1c(Cl)cccc1NC(=O)Cn1cc(C(=O)c2cccs2)c2ccccc21 the “activity change, negative = cytotoxicity” value was -25.4% (inactive).
